The full data set covers some 8,800 targets. This sample favours those with a hit. About 0.5% of all pairs of compound and target were hits.
What was measured:
Assay in all cases: log2 fold change, soluble protein after heating vs DMSO (PISA); higher = thermal stabilisation; K562 lysate, 10 uM; active = over 0.2 and 3.5 SD of the protein, either way, in both replicates (recomputed)
[1] = compound: C1=CC=C(C=C1)[C@H](COC2=CC3=C(C=C2)NC(=O)N3)NC(=O)C4=CC=CN(C4=O)CC5=CC(=C(C=C5)F)F
Outline: (§1)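 Soluble protein was defined as the supernatant remaining after 21,000xg for 90 min, following pooling of heated aliquots and adjustment to 0.5% NP-40 at 4°C. Before that, crude K562 extract at 1 mg/mL protein in PBS pH 7.4 with 1 mM MgCl2 was treated with 10 μM compound for 30 min and heated for 3 min across 48°C-58°C. Quantification used TMTpro 16plex LC-MS/MS with channel sums equalised, and values are log-two fold changes in thermal stability relative to solvent controls from duplicates.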

[2] = compound: CC1=C(SC2=C1C(=N[C@H](C3=NN=C(N32)C)CC(=O)N)C4=CC=C(C=C4)Cl)C
Outline: as §1

[3] = compound: CC1=C2C(=CC=C1)N=C(N(C2=O)C3=CC=CC=C3C)CN4C=NC5=C(N=CN=C54)N
Outline: as §1

[4] = compound: Cc1sc2c(c1C)C(c1ccc(Cl)cc1)=N[C@@H](CC(=O)OC(C)(C)C)c1nnc(C)n1-2
Outline: as §1

[5] = compound: c1ccc([C@@H]2C[C@H]2NC2CCNCC2)cc1
Outline: as §1

Chain of UniProt P26583 (P26583 whole entry, looked up): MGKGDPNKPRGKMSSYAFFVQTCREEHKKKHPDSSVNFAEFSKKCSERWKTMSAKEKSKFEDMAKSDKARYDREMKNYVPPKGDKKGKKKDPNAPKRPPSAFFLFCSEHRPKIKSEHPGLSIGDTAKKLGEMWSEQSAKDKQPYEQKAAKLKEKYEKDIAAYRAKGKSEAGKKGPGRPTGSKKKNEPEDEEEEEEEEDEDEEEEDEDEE
Chain of UniProt Q92805 (Q92805 whole entry, looked up): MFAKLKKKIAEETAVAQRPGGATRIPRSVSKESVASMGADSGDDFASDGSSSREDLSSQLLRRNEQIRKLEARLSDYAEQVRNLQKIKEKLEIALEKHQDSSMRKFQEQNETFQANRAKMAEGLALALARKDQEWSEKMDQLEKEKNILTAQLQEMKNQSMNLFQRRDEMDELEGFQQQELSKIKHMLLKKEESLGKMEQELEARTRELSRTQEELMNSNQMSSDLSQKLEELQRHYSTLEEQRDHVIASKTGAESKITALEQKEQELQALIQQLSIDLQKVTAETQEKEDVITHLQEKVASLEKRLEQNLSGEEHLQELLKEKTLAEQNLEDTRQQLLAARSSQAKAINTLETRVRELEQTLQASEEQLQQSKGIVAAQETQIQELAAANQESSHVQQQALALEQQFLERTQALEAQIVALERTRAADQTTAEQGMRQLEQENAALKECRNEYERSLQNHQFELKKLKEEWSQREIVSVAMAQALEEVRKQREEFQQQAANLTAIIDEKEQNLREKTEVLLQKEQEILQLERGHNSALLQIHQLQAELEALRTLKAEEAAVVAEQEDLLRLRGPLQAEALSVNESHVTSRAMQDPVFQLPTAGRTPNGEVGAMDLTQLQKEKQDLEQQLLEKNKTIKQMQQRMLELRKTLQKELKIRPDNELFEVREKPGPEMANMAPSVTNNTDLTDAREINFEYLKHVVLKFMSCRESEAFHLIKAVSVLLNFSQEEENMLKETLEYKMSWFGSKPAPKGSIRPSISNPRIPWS
Chain of UniProt Q9NSE4 (Q9NSE4 whole entry, looked up): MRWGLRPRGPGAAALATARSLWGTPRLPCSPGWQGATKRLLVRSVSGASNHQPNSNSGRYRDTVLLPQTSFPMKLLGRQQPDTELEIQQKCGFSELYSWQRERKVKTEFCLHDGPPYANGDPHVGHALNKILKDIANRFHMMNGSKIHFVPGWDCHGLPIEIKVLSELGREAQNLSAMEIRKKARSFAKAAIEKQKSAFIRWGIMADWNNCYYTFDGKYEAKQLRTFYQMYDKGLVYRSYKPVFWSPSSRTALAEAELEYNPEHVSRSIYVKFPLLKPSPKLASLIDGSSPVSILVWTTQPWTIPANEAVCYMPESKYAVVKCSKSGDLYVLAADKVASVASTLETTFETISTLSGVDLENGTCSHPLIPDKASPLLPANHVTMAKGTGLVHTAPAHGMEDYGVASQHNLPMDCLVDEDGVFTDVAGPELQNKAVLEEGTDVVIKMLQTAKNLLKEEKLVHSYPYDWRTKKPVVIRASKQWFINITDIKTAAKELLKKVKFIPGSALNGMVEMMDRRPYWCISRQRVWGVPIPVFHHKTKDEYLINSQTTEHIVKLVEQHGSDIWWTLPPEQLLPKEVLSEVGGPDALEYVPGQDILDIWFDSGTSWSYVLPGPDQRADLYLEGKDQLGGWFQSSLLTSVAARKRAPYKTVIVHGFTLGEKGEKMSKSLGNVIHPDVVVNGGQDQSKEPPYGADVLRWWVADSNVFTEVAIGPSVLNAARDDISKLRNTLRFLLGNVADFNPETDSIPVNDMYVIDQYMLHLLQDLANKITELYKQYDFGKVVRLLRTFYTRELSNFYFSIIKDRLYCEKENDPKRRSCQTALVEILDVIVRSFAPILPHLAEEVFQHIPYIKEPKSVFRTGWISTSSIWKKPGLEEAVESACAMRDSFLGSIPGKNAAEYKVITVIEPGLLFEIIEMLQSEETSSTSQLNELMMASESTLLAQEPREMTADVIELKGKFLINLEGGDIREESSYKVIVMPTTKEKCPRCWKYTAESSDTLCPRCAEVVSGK
Chain of UniProt Q96AB3 (Q96AB3 whole entry, looked up): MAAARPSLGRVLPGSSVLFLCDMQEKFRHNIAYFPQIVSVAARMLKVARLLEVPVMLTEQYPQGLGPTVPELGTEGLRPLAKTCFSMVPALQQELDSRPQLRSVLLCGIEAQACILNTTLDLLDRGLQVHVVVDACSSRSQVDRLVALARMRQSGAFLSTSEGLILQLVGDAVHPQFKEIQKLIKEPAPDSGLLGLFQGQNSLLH
Chain of UniProt P50053 (P50053 whole entry, looked up): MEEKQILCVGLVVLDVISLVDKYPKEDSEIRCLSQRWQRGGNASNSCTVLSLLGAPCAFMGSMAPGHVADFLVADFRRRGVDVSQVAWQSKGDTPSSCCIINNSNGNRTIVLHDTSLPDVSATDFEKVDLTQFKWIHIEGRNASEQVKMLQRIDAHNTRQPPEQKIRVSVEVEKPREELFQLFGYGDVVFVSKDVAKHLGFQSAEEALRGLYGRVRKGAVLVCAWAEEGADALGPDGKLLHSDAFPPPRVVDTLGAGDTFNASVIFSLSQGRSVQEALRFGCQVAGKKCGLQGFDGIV
Chain of UniProt Q8IU81 (Q8IU81 whole entry, looked up): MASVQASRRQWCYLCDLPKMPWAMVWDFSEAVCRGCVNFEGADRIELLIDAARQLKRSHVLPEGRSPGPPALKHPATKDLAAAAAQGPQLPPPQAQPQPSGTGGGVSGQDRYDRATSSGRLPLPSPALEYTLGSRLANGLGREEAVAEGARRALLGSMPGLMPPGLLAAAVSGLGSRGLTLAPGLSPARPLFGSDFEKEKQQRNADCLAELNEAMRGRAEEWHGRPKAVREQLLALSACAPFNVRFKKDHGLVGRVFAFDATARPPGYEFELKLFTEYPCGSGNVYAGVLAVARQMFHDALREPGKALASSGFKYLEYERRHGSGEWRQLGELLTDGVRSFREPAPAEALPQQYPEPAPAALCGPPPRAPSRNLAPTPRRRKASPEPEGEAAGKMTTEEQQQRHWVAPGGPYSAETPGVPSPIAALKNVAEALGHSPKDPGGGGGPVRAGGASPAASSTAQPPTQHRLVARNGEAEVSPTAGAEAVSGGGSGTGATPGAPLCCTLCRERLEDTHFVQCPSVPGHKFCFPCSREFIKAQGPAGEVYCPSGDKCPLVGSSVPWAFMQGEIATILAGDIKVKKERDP
Chain of UniProt Q5T447 (Q5T447 whole entry, looked up): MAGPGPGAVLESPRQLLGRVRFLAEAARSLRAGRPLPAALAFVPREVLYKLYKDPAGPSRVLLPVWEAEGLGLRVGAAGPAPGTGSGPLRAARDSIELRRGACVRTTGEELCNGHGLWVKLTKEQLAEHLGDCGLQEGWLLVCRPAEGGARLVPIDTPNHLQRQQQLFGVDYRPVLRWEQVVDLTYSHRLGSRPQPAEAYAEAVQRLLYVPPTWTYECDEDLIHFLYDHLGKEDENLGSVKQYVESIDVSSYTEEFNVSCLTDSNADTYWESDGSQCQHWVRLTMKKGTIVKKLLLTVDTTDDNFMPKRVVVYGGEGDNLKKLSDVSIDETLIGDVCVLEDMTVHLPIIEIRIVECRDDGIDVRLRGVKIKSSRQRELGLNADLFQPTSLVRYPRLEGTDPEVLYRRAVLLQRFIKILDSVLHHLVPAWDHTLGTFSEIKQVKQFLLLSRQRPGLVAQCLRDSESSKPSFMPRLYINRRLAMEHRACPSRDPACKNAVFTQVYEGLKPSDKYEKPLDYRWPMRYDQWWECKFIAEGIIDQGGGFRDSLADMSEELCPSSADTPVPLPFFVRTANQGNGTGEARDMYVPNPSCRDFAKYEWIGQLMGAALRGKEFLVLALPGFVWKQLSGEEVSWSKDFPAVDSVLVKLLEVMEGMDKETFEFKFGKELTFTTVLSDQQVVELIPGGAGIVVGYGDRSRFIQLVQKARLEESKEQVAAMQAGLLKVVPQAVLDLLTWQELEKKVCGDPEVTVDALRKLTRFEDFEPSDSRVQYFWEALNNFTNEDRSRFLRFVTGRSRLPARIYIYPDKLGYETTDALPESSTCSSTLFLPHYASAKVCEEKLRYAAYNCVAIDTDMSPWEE
Chain of UniProt Q96SY0 (Q96SY0 whole entry, looked up): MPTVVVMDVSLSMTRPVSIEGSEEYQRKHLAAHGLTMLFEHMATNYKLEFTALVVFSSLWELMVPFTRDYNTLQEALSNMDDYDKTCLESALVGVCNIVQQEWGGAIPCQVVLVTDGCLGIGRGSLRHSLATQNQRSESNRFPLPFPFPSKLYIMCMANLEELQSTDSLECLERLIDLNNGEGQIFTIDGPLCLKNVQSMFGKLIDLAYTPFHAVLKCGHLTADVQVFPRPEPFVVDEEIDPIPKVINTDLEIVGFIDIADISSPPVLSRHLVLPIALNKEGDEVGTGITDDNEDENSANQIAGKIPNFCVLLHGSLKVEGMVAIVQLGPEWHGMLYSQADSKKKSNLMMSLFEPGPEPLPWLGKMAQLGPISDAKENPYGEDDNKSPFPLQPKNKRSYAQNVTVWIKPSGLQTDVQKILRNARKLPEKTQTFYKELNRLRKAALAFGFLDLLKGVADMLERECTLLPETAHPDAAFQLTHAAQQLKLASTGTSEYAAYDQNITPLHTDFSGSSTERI
Chain of UniProt Q01581 (Q01581 whole entry, looked up): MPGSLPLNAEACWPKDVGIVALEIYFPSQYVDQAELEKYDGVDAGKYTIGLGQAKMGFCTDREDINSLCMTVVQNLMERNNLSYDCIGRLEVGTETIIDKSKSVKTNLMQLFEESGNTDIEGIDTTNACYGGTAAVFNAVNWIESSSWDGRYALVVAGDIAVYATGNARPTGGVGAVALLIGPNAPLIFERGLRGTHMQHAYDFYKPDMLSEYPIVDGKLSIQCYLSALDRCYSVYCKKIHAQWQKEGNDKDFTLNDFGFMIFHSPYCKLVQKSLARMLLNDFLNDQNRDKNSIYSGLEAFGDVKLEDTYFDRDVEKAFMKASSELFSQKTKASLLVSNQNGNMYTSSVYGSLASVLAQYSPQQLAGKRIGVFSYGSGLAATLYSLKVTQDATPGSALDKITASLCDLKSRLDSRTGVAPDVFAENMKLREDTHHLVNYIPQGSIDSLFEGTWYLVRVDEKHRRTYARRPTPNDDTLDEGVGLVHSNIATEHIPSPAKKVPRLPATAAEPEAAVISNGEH

Target | log2 fold change [1] | log2 fold change [2] | log2 fold change [3] | log2 fold change [4] | log2 fold change [5]
GTF2H1 (UniProt P32780) | 0.006 (inactive) | -0.035 (inactive) | 0.089 (inactive) | 0.025 (inactive) | 0.006 (inactive)
INTS14 (UniProt Q96SY0) | 0.067 (inactive) | 0.034 (inactive) | -0.038 (inactive) | 0.007 (inactive) | 0.009 (inactive)
ISOC2 (UniProt Q96AB3) | -0.014 (inactive) | 0.035 (inactive) | 0.085 (inactive) | 0.03 (inactive) | -0.031 (inactive)
IRF2BP1 (UniProt Q8IU81) | -0.048 (inactive) | -0.013 (inactive) | -0.043 (inactive) | 0.017 (inactive) | -0.045 (inactive)
HNRNPDL (UniProt O14979) | 0.033 (inactive) | 0.002 (inactive) | 0 (inactive) | 0.048 (inactive) | -0.071 (inactive)
HMGCL (UniProt P35914) | 0.057 (inactive) | -0.017 (inactive) | 0.058 (inactive) | 0.046 (inactive) | 0.006 (inactive)
HDHD5 (UniProt Q9BXW7) | 0 (inactive) | 0.071 (inactive) | 0.032 (inactive) | -0.05 (inactive) | -0.012 (inactive)
HMGCS1 (UniProt Q01581) | 0.043 (inactive) | -0.022 (inactive) | 0.02 (inactive) | 0.003 (inactive) | -0.009 (inactive)
KHK isoform 2 (UniProt P50053) | -0.01 (inactive) | 0.034 (inactive) | -0.003 (inactive) | -0.137 (inactive) | 0.142 (inactive)
IARS2 (UniProt Q9NSE4) | 0.004 (inactive) | 0.013 (inactive) | -0.006 (inactive) | 0.028 (inactive) | 0.119 (inactive)
HERC2 (UniProt O95714) | 0.005 (inactive) | -0.07 (inactive) | -0.011 (inactive) | 0.018 (inactive) | -0.037 (inactive)
ISCA1 isoform 2 (UniProt Q9BUE6) | 0.005 (inactive) | -0.03 (inactive) | 0.016 (inactive) | -0.021 (inactive) | 0.099 (inactive)
GOLGA1 (UniProt Q92805) | -0.042 (inactive) | 0.045 (inactive) | 0.026 (inactive) | -0.057 (inactive) | 0.009 (inactive)
HECTD3 (UniProt Q5T447) | -0.06 (inactive) | 0.038 (inactive) | 0.046 (inactive) | 0.034 (inactive) | 0.06 (inactive)
GPA33 (UniProt Q99795) | 0.007 (inactive) | 0.024 (inactive) | 0.006 (inactive) | -0.248 (inactive) | -0.514 (active)
GSTM2 (UniProt P28161) | -0.007 (inactive) | 0.03 (inactive) | -0.048 (inactive) | -0.037 (inactive) | 0.051 (inactive)
GTF2A1 (UniProt P52655) | 0.025 (inactive) | -0.033 (inactive) | -0.01 (inactive) | -0.057 (inactive) | 0.202 (inactive)
GLUL (UniProt P15104) | -0.011 (inactive) | -0.063 (inactive) | -0.085 (inactive) | 0.031 (inactive) | 0.053 (inactive)
ILRUN (UniProt Q9H6K1) | 0.078 (inactive) | -0.021 (inactive) | 0.03 (inactive) | 0.009 (inactive) | 0.028 (inactive)
INTS10 (UniProt Q9NVR2) | -0.015 (inactive) | -0.057 (inactive) | 0.023 (inactive) | -0.077 (inactive) | -0.003 (inactive)
HMGB2 (UniProt P26583) | 0.022 (inactive) | -0.069 (inactive) | -0.03 (inactive) | 0.036 (inactive) | 0.161 (inactive)

Reference: the supplement of paper PMC10849652
